Several values for one entry are separate records, joined by “and”; a condition that tells them apart may be missing. Equal values may be shown once.
Test: qHTS profiling for inhibitors of Plasmodium falciparum (3D7) proliferation (AID 743322);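 note: infected erythrocytes exposed to compound for 72 h before lysis; 100% = DMSO vehicle wells and 0% = 0.29 µM artemisinin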
Settings: P. falciparum 3D7 proliferation; at 28.7 µM (top of the series) unless noted
Excerpt: Plasmodium falciparum is a virulent malarial parasite that kills 1-2 million people worldwide each year. Transmitted by mosquitoes, the sporozoite form of the parasite enters the blood stream to infect hepatocytes, where they become merozoites that infect red blood cells (erythrocytes). Within erythrocytes, merozoites begin a […] cycle of growth and division, after which the parasite is released to infect new red blood cells. Gametocytes, which form within erythrocytes as well, circulate in the bloodstream and are ingested by the mosquito, thereby completing the life cycle. To profile malarial isolates for differential chemical responses and to identify inhibitors of malarial growth, an assay that measures P. falciparum growth and replication within erythrocytes was employed. This assay uses a DNA binding fluorescent dye (SYBR Green) to detect parasite DNA following cell lysis. Because mature erythrocytes lack DNA, only Plasmodium-derived DNA is detected.
The SYBR Green viability assay was adapted from a method described previously (Plouffe et al., 2008). For screening 3 ul culture medium was dispensed into 1536 well black clear bottom plates (Aurora Biotechnologies) using a Multidrop Combi (Thermo Fisher Scientific Inc.), 23 nL compounds in DMSO were added by a pin tool (Kalypsys), and 5 ul of erythrocytes infected with P. falciparum (0.3% parasitemia, 2.5% hematocrit final concentration) were added. The plates were incubated at 37 C in a humidified incubator in 5% CO2 for 72 h, and 2 ul lysis buffer (20 mM Tris HCl, 10 mM EDTA, 0.16% saponin, 1.6% triton X, 10X SYBR Green I supplied as 10,000X […] by Invitrogen) was added to each well. The plates were mixed for 25 sec with gentle shaking and incubated overnight at room temperature in the dark. The following morning, fluorescence intensity at 485(14) nm excitation and 535(25) nm emission wavelengths was measured on an EnVision (Perkin Elmer) plate reader. Plate reads were normalized relative to the control inhibitor (0.29 uM artemisinin) and vehicle (DMSO) wells present on each plate and then corrected by an algorithm using vehicle-only control plates at the beginning and end of the compound plate stack.

SMILES	remaining parasite growth % (stronger effect = lower value)
CCOC(=O)C(C)Oc1cccc2c(=O)n(CC(=O)Nc3ccc4c(c3)OCCO4)ccc12 (centres undefined)	115%
Cc1nc(Nc2ncc(C(=O)Nc3c(C)cccc3Cl)s2)cc(N2CCN(CCO)CC2)n1	71.9%
COc1cc(Nc2c(C#N)cnc3cc(OCCCN4CCN(C)CC4)c(OC)cc23)c(Cl)cc1Cl	-0.245%
O=c1cc(N2CCOCC2)oc2c(-c3ccccc3)cccc12	105%
CC(C)c1ccc2c(c1)c(SC(C)(C)C)c(CC(C)(C)C(=O)O)n2Cc1ccc(Cl)cc1	39.7%
CC(C)C[C@H](NC(=O)[C@H](Cc1ccccc1)NC(=O)c1cnccn1)B(O)O	-0.334%
COc1cc2c(N3CCN(C(=O)Nc4ccc(OC(C)C)cc4)CC3)ncnc2cc1OCCCN1CCCCC1	-0.248%
CCN(CC)C(=S)SSC(=S)N(CC)CC	99.1%
NC(=NCc1ccccc1)NC(=O)c1nc(Cl)c(N)nc1N	-0.258% [at 18.4 µM]
C[C@@H](N)C1CCC(C(=O)Nc2ccncc2)CC1 (some centres undefined)	103%
CN(C)c1ccc2nc3ccc(=[N+](C)C)cc-3sc2c1	1.85% [at 57.5 µM]
CCc1nc(N)nc(N)c1-c1ccc(Cl)cc1	-1.1%
CCN(CC)CCOc1ccc(Nc2ncc3cc(-c4c(Cl)cccc4Cl)c(=O)n(C)c3n2)cc1	0.673%
CCCCN(CCCC)CCC(O)c1cc2c(Cl)cc(Cl)cc2c2cc(C(F)(F)F)ccc12 (centres undefined)	-0.286% [at 9.63 µM]
Nc1cccc2c1CN(C1CCC(=O)NC1=O)C2=O (centres undefined)	98.3% [at 57.5 µM] and 94.5% [at 57.5 µM]
Cc1ccc(NC(=O)c2ccc(CN3CCN(C)CC3)cc2)cc1Nc1nccc(-c2cccnc2)n1	1.04%
Cc1cc(C2CCCCC2)n(O)c(=O)c1	-0.4%
Cc1cccc(C#Cc2ccccc2)n1	106%
Nc1nc(Cl)nc2c1ncn2[C@H]1C[C@H](O)[C@@H](CO)O1	83.8% [at 57.5 µM]
Cc1cccc(C)c1OCC(=O)N[C@@H](Cc1ccccc1)[C@@H](O)C[C@H](Cc1ccccc1)NC(=O)[C@H](C(C)C)N1CCCNC1=O	-1.44%
CCOC(=O)C1=C(O)C(=O)N(Cc2ccccc2)C1	34%
Cc1cccc(-c2[nH]ncc2-c2ccc3ncccc3n2)n1	92.9% [at 57.5 µM]
CCN(CCO)CCCC(C)Nc1ccnc2cc(Cl)ccc12 (centres undefined)	0.834% and 0.742%
S=c1nc[nH]c2nc[nH]c12	58.5% [at 57.5 µM]
